# BJeLR viability = BJeLR cell viability loss, primary screen, luminescence, CellTiterGlo ATP; BJeLR fibroblasts viability, 48 h; HRASV12, hTERT and SV40 LT/ST transformed; viability loss activity score, % (test concentration not listed); 0.64% of 30,000 active; in the data active = viability loss activity score above about 50%;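 note: higher score means fewer live cells and less ATP luminescence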
# MITF inhib = inhibitors of MITF, primary screen, MITF inhibitor project, cell-based, luminescence; TRPM1 promoter luciferase, 24 h; inhibition, % (concentration not given with the values); 0.28% of 37,000 active; in the data active = inhibition above about 85%;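 note: human melanocyte line stably carrying TRPM1 promoter luciferase reporter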
# Hedgehog inh = Hedgehog pathway signaling inhibitors, primary screen, luminescence, Shh-LIGHT2 cells, Gli-luciferase | Shh-LIGHT2 Gli-luciferase reporter, 30 h | AID 2313, 2010 | inhibition, % (no concentration beside the values) | 2.1% of 22,000 active;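 active = mean inhibition across valid replicates above about 65%, limit read from the data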;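 note: pathway switched on by Shh-conditioned medium diluted 1 in 25 in low serum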
# Active calls of the source: *; i = inactive; u = inconclusive; x = no result given. Shown is part of a subset that was picked to be rich in hits.
SMILES,BJeLR viability,MITF inhib,Hedgehog inh
O=S(=O)(Nc1nc2ccccc2nc1Nc1ccccc1F)c1ccc(Cl)cc1,11,34,98*
C[C@@H]1CN([C@H](C)CO)C(=O)c2cc(N(C)C)ccc2O[C@@H]1CN(C)Cc1ccc(C(=O)Nc2ccccc2N)cc1,54*,41,x
C[C@@H]1CN([C@H](C)CO)C(=O)Cc2cc(NC(=O)Nc3ccc4c(c3)OCO4)ccc2O[C@@H]1CN(C)Cc1ccc2c(c1)OCO2,x,-2,72*
Cc1ccc(S(=O)(=O)N(C)C[C@H]2Oc3c(NC(=O)Nc4ccccc4)cccc3C(=O)N([C@H](C)CO)C[C@H]2C)cc1,-3,-10,32
COc1cccc(NC(=S)/N=C(\N)Nc2nc(C)c3ccccc3n2)c1,5,x,x
O=C1c2c(O)ccc(O)c2C(=O)c2c(NCCNCCO)ccc(NCCNCCO)c21,110*,96*,3
O=C(COc1ccc(Cl)cc1)NCc1nnc(SCC(=O)Nc2cccc(F)c2)o1,-3,x,x
O=C(COn1c(=O)n(COC(=O)c2ccccc2)c2ccccc21)c1ccccc1,-3,x,x
COc1ccc(NC(=O)Nc2ccc3c(c2)C(=O)N([C@H](C)CO)C[C@@H](C)[C@@H](CN(C)Cc2ccc(Oc4ccccc4)cc2)O3)cc1,1,-7,96*
O=C(Cc1cn(Cc2cccc(Cl)c2)c2ccccc12)Nc1nc2ccccc2s1,6,x,x
CC(C)(C)c1ccc(-c2cc(NS(=O)(=O)c3ccccc3)c(C(N)=O)s2)cc1,4,x,x
Cc1cc[n+](Cc2ccccn2)c(N)c1,6,0,-26
C[C@H]1CN([C@@H](C)CO)C(=O)Cc2cc(NC(=O)CCN3CCOCC3)ccc2O[C@@H]1CN(C)Cc1ccc(-c2ccccc2)cc1,x,-12,65*
C[C@H](CO)N1C[C@H](C)[C@@H](CN(C)S(=O)(=O)c2cccs2)Oc2c(NC(=O)c3ccc(-c4nccs4)cc3)cccc2C1=O,-1,-12,40
COc1ccc(NC(=O)C(NS(=O)(=O)c2ccc3c(c2)oc(=O)n3C)C(C)C)c(OC)c1 (stereo not drawn),-1,x,x
CCSc1ncnc2c1c(-c1ccccc1)cn2-c1cccc(F)c1,10,x,x
Cc1cc(C(=O)NC2CCCCC2)no1,12,x,x
CCOC(=O)c1sc2ncn3c(-c4ccc(C)cc4)nnc3c2c1C,0,x,x
C[C@H]1C[C@@H]2[C@H]([C@@H](O)C[C@@]3(C)[C@H]2CC[C@]3(O)C(=O)CO)[C@@]2(C)C=CC(=O)C=C12,2,-32,70*
CC(=O)N1c2ccccc2C(C)(c2ccccc2)CC1(C)C (stereo not drawn),0,3,-3
CSc1ccc2nnc(-c3ccc(F)cc3)n2n1,-8,x,x
CCOc1ccc(S(=O)(=O)Nc2nc3ccccc3nc2Nc2ccccc2)cc1,0,1,u
CC(=O)O[C@H]1C(=O)[C@@]2(C)C([C@H](OC(=O)c3ccccc3)[C@]3(O)C[C@H](OC(=O)[C@H](O)[C@@H](NC(=O)c4ccccc4)c4ccccc4)C(C)=C1C3(C)C)[C@]1(OC(C)=O)CO[C@@H]1C[C@@H]2O (stereo partly drawn),50*,19,-43
C[C@]12CCC3c4ccc(O)cc4CCC3C1CCC2=O (stereo partly drawn),0,-32,89*
CC1=C(C#N)C(C(F)(F)F)(C(F)(F)F)N=C(C2CCCCC2)N1,0,65,105*
SMILES,BJeLR viability,MITF inhib,Hedgehog inh
COc1ccc(C(=O)NCCn2cc(SC(C)c3ccccc3)c3ccccc32)cc1 (stereo not drawn),0,20,78*
C=C1[C@@H](C2=CC(=O)OC2)CC[C@@]2(O)[C@@H]1CC1[C@H]2CC[C@@H]2C[C@@H](O[C@H]3O[C@@H](C)[C@@H](O[C@@H]4O[C@H](CO[C@@H]5O[C@H](CO)[C@@H](O)[C@H](O)[C@H]5O)[C@@H](O)[C@H](O)[C@H]4O)[C@H](OC)[C@H]3O)CC[C@]12C (stereo partly drawn),x,x,27
C[C@H](CO)N1C[C@H](C)[C@@H](CN(C)Cc2ccc(Cl)c(Cl)c2)Oc2c(NC(=O)C3CCOCC3)cccc2C1=O,0,-10,-2
COc1cc(-c2ccccn2)nc(/C=N/O)c1S(C)=O (stereo not drawn),x,x,83*
OCCCc1n[nH]c(=S)n1-c1ccccc1,x,-16,x
Cc1ccccc1Cn1c(=O)n(CCCS(=O)(=O)C2CCCCC2)c(=O)c2ccccc21,-4,x,x
CCSC1=C(C#N)C(c2ccc(C(C)C)cc2)C2=C(CCCC2=O)N1 (stereo not drawn),-11,x,x
COc1ccc(Cn2c(=O)[nH]c3cc(C(=O)NC4CCCCC4)ccc3c2=O)cc1,5,x,x
CC(C)(C)c1cc(C(=O)CCN2CCCCC2)cc(C(C)(C)C)c1O,2,x,x
CC(C)c1ccc(C2C(C#N)=C(N)C(C#N)(C#N)C3=CCN(C)CC32)cc1 (stereo not drawn),4,14,74*
O=C1NCN(c2ccccc2)C12CCN(CCCC(c1ccc(F)cc1)c1ccc(F)cc1)CC2,11,-2,84*
CCN1CCN(C(=O)CS(=O)Cc2nc(-c3ccccc3)oc2C)CC1 (stereo not drawn),5,x,x
CC1=CC(C)(C)N(S(=O)(=O)c2ccc(C)cc2)c2ccccc21,57*,59,68*
C[C@H]1CC2C([C@@H](O)C[C@@]3(C)C2CC[C@]3(O)C(=O)CO)[C@@]2(C)C=CC(=O)C=C12 (stereo partly drawn),-6,-18,32
Cc1ccc2nc(-c3ccncc3)cc(-c3ccccc3)c2c1,1,x,x
CCCNC(=O)c1cc2c(s1)CS(=O)(=O)C2,0,x,x
Cc1ccc(C(=O)Cn2c(C)csc2=Nc2ccccc2)cc1,2,-9,x
CC(C)n1cnc2c(Nc3cccc(Cl)c3)nc(NCCO)nc21,-9,11,75*
CC(=O)N1CCc2cc(S(=O)(=O)NCCC(=O)N3CCc4ccccc43)ccc21,-7,x,x
C[C@@H]1O[C@@H](O[C@H]2[C@H](O[C@H]3CC[C@@]4(C)C(CC[C@]5(C)C4CC=C4C6CC(C)(C)CC[C@]6(C(=O)O)CC[C@]45C)[C@]3(C)CO)OC[C@H](O)[C@@H]2O)[C@H](O)[C@H](O)[C@H]1O (stereo partly drawn),-2,26,74*
COc1ccc2cc3c(N)nn(C(=O)Cc4c(F)cccc4Cl)c3nc2c1,10,x,x
Oc1ccc(-c2nc(-c3ccc(F)cc3)c(-c3ccncc3)[nH]2)cc1,3,-28,74*
C[C@H](CO)N1C[C@H](C)[C@@H](CN(C)S(=O)(=O)c2ccc(Cl)cc2)Oc2c(NC(=O)c3ccncc3)cccc2C1=O,1,-15,-1
CCCN(CCC)C(=O)c1cc2c(=O)n(CC)c3ccccc3c2s1,-4,x,x
CC(=O)Nc1ccc(OS(=O)Nc2nnc(C)c3ccccc23)cc1 (stereo not drawn),6,x,x
